Among the data in PubChem BioAssay (NCI) are growth values, retold here.

About 83,000 compounds went through this panel and 20% of them were active in at least one assay; those are over-represented in the sample as a whole.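 Activity criterion: percent growth below 10, measured after cells in 96-well plates were exposed to a single compound concentration for 48 hours.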 A number with no mark means an inactive call. Activity calls are given as the source filed them.

The test system of this assay is KM12 colon. Kind of assay: NCI-60 one-dose screen, 48 h (100 = growth as untreated, 0 = no growth, -100 = all killed). Particulars: 10 µM unless noted.
Take `COc1ccc(C(=O)c2cc(C)c(OC)c(C)c2)c(OC)c1NC(C)=O`: the growth was 8.12% (active).
With `CCCCCN1C=C/C(=C\C(=O)n2ccc3ccccc32)c2ccccc21`, the growth was 89.2%.
To `COc1ccc(C(=O)C2C(C#N)C(C#N)C3C=Cc4ccccc4N32)cc1` (stereo not drawn) belongs 6.36% (active); to `COc1cc2c(cc1OC)C(=O)/C(=C/c1cc(C)c(O)c(C)c1)S2`, 26.2%; to `CN1CCN(C(=O)[C@]23CCC(C)(C)C[C@H]2C2=CC[C@@H]4[C@@]5(C)C/C(=C/c6cccnc6)C(=O)C(C)(C)[C@@H]5CC[C@@]4(C)[C@]2(C)CC3)CC1`, 55.1%.
To `COc1cc(C=O)ccc1OC1OC(COC(C)=O)C(OC(C)=O)C(OC(C)=O)C1OC(C)=O` (stereo not drawn) belongs 103%.
For the molecule `Cc1ccc(CNc2c3ccccc3nc3cc(NC(=O)CCN4CCCC4)ccc23)cc1`, the growth was -6.45% (active).
Next, `N#Cc1c(NCc2ccccc2I)sc2c1CCCCC2`: 96.6%; `Cn1nc(CC#N)c2c(=N)n(N)cnc21`: 102%; `COc1cc2nc(-c3ccc(Cl)cc3)cc(OCCCN3CCCC3)c2cc1OC`: 41.4%.
To `CCCCCCNC(=O)Nc1ccc2cc3ccc(NC(=O)NCCCCCC)cc3nc2c1` belongs 19.4%; to `O=C(Cn1c(C(=O)c2ccccc2)nc2ccccc21)c1ccc(F)cc1`, 43.9%.
With `O=C(/C(=C\c1ccc([N+](=O)[O-])cc1)S(=O)Cc1ccc(F)cc1)c1ccc(F)cc1` (stereo not drawn), the growth was 43.4%.
To `Cn1ccc2c1CC1CN(Cc3ccco3)C(=O)C1C2C(=O)O` (stereo not drawn) belongs 101%; to `O=C(O)c1ccc(-c2nn(-c3ccc(C(F)(F)F)cc3)cc2CNc2ccc(Oc3ccccc3)cc2)cc1`, 59.5%.
For `N#CC(C(=O)/C(=N/NC(=O)c1ccccc1O)C(C#N)c1ccccc1)c1ccccc1` (stereo not drawn), the growth is 46.5%.
Turning to `Cc1ccc(NC(=O)Cc2ccc(/C=C/C(=O)c3ncc[nH]3)cc2)cc1`, the growth is 11.3%.
With `Nc1n[nH]c2cccc(C#Cc3cccc(C(=O)Nc4cc(CN5CCOCC5)cc(C(F)(F)F)c4)c3)c12`, the growth is 13.1%.
Next, `O=C(/C=C(/C=C/c1coc2ccccc12)OB(F)F)/C=C/c1coc2ccccc12`: 91.3%; `Cc1nc2sccn2c1-c1cn2ccsc2n1`: 64.1%; `C=C1C(=O)O[C@H]2[C@H]1CC/C(CNC(=O)/C=C/c1ccccc1)=C\CC[C@@]1(C)O[C@@H]21`: 76.5%.
On to `N#CC1=C(N)Oc2c(cnn2-c2ccc([N+](=O)[O-])cc2[N+](=O)[O-])C1c1ccccc1` (stereo not drawn), for which the growth is 101%.
Next, `NNC(=O)c1ccc(-n2nc(-c3ccccc3)c3ccccc32)cc1`: 94.8%.
For the molecule `CC1=CCC(OC(=O)C(C)(O)CCC(O)(C(=O)OC2(C)C=CC(O)(C(C)C)CC2)C(C)C)(C(C)C)CC1` (stereo not drawn), the growth is 108%.
Next, `S=c1cc(S)c2cc(Br)ccc2[nH]1`: 101%; `NCCCCCCNc1cc(-c2cccc(OC(F)(F)F)c2)nc2ccc(N3CCCC3)cc12`: -82.7% (active); `COc1cccc(-c2cc(C(=O)Nc3ccc(/C=C/c4ccc(OC5CCN(C)CC5)cc4)cc3)ccc2OC)c1`: -72.8% (active).
To `COC(=O)/C=C1\S/C(=N\NC(=O)c2cc3ccc2/C=C\c2ccc(cc2)/C=C\3)N(Cc2ccccc2)C1=O` belongs 65.1%; to `Nc1c(C(=O)Nc2cccc3cnccc23)sc2nc3c(cc12)CN(Cc1ccccc1)CC3`, 102%.
Next, `Cc1c(C(=O)NCCC(=O)NO)sc2ncnc(Nc3ccc(NC(=O)Nc4cccc(C(F)(F)F)c4)cc3)c12`: 100%; `O=S(=O)(NCCCNc1nccc(-c2c(-c3cccc(F)c3)nc3sccn23)n1)c1cccc2ccccc12`: 26%; `CN1C(N2CCN(S(=O)(=O)c3ccccc3)CC2)=NS(=O)(=O)c2ccccc21`: 91.5%.
Turning to `N#C/C(=C\c1ccccn1)c1nc2cc(Cl)ccc2s1`, the growth was 96.2%.
Regarding `COc1cc2oc(-c3cccc(C(=O)Nc4ccccc4)c3)cc(=O)c2c(O)c1OC`, the growth is 57.8%.
With `COc1ccc(/C=C2\Oc3cc(OCCCN4CCCCC4)ccc3C2=O)cc1OC`, the growth was 93.6%.
As for `O=S(=O)(NCCNc1nccc(-c2c(-c3cccc(F)c3)nc3sccn23)n1)c1ccc(Cl)cc1`, the growth is 47.7%.
Next, `COc1ccc2c(c1)oc1c(C)c3c(c(C)c12)C(=O)N(CCN1CCOCC1)C3=O`: 96.1%.
To `CNCCn1c(=O)c2cc(OC)c(OC)cc2c2ccc3cc4c(cc3c21)OCO4` belongs 3.17% (active).
